Reference: the supplement of paper PMC7724964

Experiments:
Assay in all cases: phage ELISA signal ratio (GST-PRM binding over GST background); higher = stronger binding of peptide-phage to the PRM
[1] = target: HSPA9 438-651 HSP70 (domain begin residue: 438, domain end residue: 651), P38646
Procedure, shortened: (§1)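 Human peptide recognition domains were expressed in 96-well plates as fusions to the C-terminus of glutathione S-transferase (GST) and selected against an M13 phage library displaying randomized hexadecapeptides, cysteine-free and glycine-flanked, on the gene-8 major coat protein. Five selection rounds were run, and approximately 48 individual clones from rounds 4 and 5 were tested by phage ELISA. Each value is the ELISA signal on the GST-domain fusion divided by the signal on GST alone. Positive clones were sequenced.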

[2] = target: KMT2C 1055-1137 PHD (domain begin residue: 1055, domain end residue: 1137)
Procedure, shortened: as §1

[3] = target: KPNB1 1-876 IBN_N+Arm (domain begin residue: 1, domain end residue: 876), Q14974
Procedure, shortened: as §1

[4] = target: T1, IRS1 157-267 IRS (domain begin residue: 157, domain end residue: 267), P35568
T1 chain: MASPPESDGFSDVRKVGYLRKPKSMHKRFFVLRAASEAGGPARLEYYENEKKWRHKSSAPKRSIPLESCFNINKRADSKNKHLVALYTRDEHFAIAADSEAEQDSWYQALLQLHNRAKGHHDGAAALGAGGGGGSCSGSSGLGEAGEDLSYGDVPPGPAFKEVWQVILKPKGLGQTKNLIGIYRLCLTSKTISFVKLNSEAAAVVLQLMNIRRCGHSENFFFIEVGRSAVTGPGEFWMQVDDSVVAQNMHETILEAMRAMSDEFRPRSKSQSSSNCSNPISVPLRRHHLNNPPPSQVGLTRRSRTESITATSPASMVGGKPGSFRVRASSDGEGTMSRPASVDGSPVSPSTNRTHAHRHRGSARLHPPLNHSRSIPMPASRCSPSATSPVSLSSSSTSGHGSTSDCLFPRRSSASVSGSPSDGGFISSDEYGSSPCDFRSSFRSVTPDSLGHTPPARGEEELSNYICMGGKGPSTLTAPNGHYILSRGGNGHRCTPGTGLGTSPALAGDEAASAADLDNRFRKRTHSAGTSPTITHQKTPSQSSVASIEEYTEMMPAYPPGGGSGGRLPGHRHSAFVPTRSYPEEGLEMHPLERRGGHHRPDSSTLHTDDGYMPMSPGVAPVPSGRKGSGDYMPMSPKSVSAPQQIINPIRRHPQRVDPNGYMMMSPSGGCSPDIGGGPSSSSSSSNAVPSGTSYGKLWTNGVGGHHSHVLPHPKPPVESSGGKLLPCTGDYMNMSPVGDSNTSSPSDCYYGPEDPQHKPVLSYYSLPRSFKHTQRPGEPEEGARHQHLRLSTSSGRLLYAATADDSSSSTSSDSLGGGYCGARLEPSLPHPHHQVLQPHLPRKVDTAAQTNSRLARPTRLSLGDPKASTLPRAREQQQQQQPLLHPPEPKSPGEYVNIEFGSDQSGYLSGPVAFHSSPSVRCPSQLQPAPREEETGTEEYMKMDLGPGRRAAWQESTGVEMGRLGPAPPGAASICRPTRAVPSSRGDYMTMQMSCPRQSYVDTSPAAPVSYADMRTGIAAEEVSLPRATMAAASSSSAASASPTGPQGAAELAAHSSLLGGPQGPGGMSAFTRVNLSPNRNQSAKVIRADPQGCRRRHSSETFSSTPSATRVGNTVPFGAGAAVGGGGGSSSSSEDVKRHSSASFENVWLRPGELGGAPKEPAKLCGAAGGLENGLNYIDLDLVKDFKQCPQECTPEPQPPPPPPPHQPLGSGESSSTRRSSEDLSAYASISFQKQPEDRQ
Procedure, shortened: as §1

[5] = target: KDM6A 1-520 TPR_8 (domain begin residue: 1, domain end residue: 520), O15550
Procedure, shortened: as §1

[6] = target: T2, LBR 1-67 LBR_tudor (domain begin residue: 1, domain end residue: 67), Q14739
T2 chain: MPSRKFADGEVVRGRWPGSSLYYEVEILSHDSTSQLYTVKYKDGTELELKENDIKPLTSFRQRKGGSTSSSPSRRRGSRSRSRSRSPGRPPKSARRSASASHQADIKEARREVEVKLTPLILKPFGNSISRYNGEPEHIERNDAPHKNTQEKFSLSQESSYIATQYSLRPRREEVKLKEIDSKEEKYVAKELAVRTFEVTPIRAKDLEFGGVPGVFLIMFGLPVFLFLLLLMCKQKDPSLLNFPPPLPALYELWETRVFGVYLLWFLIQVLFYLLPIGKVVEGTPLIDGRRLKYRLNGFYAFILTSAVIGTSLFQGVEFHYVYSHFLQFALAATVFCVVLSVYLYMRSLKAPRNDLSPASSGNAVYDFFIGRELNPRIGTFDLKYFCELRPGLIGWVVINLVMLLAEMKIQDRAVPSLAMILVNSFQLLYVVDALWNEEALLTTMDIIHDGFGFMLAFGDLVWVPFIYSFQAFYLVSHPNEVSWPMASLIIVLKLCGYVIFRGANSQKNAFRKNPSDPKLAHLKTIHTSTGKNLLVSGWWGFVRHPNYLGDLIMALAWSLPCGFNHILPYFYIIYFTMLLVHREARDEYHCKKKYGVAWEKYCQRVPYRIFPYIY
Procedure, shortened: as §1

[7] = target: MAD2L1 2-205 HORMA (domain begin residue: 2, domain end residue: 205), Q13257
Procedure, shortened: as §1

[8] = target: T3, RARA 175-421 Hormone_recep (domain begin residue: 175, domain end residue: 421), P10276
T3 chain: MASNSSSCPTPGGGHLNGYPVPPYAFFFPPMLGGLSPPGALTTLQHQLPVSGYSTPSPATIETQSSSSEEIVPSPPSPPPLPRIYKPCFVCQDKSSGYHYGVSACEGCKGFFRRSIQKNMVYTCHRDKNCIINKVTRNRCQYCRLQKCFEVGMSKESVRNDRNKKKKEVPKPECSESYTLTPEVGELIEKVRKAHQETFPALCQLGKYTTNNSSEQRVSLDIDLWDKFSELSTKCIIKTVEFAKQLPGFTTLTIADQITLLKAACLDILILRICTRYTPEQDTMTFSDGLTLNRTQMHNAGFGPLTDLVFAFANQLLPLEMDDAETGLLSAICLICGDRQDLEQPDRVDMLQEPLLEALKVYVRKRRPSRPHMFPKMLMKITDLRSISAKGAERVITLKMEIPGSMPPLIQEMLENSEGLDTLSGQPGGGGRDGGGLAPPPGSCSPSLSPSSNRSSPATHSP
Procedure, shortened: as §1

[9] = target: T4, KAT8 2-458 Tudor-knot+MOZ_SAS (domain begin residue: 2, domain end residue: 458), Q9H7Z6
T4 chain: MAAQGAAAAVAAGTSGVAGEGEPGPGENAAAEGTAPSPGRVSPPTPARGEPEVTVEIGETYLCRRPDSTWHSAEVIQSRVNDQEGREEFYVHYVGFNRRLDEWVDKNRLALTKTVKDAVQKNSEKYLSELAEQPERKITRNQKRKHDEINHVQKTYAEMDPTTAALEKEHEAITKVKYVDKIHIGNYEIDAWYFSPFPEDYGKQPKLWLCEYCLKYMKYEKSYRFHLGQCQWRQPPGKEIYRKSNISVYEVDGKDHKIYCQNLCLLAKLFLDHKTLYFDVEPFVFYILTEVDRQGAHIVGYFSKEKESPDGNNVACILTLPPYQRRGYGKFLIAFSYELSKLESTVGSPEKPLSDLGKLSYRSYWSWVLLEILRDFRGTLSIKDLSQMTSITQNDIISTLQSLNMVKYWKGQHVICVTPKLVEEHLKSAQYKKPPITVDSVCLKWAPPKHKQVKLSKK
Procedure, shortened: as §1

[10] = target: T5, TDRD1 261-449 TUDOR (domain begin residue: 261, domain end residue: 449), Q9BXT4
T5 chain: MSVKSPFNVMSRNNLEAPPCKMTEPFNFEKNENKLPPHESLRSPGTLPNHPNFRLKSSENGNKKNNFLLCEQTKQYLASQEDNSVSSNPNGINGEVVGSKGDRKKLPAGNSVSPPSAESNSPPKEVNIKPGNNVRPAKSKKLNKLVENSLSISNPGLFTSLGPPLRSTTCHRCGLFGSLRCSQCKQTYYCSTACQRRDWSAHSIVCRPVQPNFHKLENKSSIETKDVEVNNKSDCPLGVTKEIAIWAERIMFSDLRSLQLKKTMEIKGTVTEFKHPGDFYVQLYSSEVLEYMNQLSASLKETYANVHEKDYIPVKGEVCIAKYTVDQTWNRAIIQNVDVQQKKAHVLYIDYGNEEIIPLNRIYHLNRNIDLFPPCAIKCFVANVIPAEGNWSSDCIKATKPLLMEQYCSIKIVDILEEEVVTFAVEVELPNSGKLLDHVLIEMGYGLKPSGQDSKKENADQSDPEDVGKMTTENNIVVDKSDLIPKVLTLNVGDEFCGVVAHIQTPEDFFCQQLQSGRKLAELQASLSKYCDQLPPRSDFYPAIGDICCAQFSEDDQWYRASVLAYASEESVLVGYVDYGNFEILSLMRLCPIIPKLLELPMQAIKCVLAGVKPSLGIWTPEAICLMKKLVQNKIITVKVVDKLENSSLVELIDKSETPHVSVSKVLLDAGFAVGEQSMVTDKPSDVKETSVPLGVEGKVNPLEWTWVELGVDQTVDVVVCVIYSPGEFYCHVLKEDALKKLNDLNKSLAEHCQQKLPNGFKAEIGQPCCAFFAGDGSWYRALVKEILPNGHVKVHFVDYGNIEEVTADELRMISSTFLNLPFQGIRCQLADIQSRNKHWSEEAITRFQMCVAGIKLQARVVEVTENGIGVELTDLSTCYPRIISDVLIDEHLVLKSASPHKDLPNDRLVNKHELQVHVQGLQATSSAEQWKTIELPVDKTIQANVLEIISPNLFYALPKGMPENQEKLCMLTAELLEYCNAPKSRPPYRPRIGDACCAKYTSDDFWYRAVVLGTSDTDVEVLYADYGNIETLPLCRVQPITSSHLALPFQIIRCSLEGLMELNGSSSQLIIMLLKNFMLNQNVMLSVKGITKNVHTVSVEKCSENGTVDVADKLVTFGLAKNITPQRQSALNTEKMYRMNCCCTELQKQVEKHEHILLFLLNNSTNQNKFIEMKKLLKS
Procedure, shortened: as §1

[11] = target: KARS 71-214 tRNA_anti-codon (domain begin residue: 71, domain end residue: 214), Q15046
Procedure, shortened: as §1

Sequence of KDM6A 1-520 TPR_8 (domain begin residue: 1, domain end residue: 520), O15550 (O15550 whole entry): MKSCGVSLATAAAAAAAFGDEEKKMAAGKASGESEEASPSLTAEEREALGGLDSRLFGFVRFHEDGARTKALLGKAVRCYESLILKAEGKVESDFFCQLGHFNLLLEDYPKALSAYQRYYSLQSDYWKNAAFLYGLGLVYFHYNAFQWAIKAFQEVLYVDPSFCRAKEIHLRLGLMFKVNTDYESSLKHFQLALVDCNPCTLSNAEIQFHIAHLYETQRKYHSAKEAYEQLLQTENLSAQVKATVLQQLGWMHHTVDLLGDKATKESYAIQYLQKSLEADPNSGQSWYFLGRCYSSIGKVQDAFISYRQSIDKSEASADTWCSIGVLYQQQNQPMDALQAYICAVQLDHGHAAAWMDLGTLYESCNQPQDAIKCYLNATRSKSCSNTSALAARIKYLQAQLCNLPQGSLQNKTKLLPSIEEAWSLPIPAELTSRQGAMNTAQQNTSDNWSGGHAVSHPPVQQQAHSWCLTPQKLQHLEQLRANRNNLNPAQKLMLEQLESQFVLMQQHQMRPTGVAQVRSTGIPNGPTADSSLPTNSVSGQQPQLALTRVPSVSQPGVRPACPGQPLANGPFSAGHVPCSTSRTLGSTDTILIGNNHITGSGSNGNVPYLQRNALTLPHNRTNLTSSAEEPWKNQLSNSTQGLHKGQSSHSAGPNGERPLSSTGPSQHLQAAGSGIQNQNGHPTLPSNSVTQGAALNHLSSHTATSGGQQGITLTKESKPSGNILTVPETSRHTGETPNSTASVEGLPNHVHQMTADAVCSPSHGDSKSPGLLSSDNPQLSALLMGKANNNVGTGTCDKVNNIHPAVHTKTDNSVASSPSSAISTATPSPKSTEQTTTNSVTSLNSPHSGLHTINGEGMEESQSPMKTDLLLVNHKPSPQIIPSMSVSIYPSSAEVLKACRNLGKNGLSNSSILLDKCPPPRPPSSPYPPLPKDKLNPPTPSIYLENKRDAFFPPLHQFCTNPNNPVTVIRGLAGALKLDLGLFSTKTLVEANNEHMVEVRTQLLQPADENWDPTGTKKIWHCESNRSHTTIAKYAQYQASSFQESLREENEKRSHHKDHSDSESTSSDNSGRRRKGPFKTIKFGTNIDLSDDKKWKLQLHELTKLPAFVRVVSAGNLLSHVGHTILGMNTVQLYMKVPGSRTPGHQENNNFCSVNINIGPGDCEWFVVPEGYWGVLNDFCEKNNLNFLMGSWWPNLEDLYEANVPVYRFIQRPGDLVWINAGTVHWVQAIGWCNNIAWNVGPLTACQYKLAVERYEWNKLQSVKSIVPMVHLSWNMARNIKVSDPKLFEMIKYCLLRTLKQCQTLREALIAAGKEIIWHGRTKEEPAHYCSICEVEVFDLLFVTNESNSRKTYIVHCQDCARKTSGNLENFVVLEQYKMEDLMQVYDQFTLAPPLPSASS
Sequence of HSPA9 438-651 HSP70 (domain begin residue: 438, domain end residue: 651), P38646 (P38646 whole entry, the tested form may be a part): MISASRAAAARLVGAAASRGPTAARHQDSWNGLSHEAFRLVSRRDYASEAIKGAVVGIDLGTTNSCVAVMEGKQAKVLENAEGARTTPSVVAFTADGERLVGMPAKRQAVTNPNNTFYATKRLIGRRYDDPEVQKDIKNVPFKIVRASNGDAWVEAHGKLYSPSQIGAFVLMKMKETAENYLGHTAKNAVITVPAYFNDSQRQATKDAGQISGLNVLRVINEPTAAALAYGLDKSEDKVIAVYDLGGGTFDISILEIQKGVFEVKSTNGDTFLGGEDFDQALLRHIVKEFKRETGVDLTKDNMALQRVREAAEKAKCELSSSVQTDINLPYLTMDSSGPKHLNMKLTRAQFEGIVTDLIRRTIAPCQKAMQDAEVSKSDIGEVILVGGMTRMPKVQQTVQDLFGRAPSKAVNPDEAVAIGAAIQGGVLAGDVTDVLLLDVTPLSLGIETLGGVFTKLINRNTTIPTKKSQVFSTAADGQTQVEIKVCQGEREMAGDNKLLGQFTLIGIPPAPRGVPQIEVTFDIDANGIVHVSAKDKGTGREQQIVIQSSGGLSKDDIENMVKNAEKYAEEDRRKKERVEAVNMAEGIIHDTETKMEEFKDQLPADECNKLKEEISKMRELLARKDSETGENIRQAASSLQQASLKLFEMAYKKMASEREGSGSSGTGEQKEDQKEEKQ
Sequence of KPNB1 1-876 IBN_N+Arm (domain begin residue: 1, domain end residue: 876), Q14974 (Q14974 whole entry): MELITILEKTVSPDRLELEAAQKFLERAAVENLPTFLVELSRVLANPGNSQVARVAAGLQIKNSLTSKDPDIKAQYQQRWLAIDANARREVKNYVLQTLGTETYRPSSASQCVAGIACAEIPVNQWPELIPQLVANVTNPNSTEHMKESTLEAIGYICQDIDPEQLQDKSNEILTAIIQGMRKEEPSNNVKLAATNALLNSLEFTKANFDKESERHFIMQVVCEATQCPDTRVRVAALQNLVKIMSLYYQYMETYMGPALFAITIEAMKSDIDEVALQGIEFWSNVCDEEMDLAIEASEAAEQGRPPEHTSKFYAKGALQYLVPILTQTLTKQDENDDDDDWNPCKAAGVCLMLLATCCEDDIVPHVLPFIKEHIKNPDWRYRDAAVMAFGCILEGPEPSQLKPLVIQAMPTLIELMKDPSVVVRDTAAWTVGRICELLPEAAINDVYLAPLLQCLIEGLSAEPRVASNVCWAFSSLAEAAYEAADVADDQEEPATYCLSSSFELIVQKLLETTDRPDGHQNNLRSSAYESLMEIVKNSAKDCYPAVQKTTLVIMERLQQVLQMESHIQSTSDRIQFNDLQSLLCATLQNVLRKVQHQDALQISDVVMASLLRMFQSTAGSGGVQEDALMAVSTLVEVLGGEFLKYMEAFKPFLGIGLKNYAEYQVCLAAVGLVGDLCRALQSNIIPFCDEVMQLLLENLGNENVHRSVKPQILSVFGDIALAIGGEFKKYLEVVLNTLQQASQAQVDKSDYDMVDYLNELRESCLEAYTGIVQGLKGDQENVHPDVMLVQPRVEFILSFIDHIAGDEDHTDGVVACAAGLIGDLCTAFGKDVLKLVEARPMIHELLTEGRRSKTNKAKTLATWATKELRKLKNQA
Sequence of KARS 71-214 tRNA_anti-codon (domain begin residue: 71, domain end residue: 214), Q15046 (Q15046 whole entry, looked up, tested part not stated): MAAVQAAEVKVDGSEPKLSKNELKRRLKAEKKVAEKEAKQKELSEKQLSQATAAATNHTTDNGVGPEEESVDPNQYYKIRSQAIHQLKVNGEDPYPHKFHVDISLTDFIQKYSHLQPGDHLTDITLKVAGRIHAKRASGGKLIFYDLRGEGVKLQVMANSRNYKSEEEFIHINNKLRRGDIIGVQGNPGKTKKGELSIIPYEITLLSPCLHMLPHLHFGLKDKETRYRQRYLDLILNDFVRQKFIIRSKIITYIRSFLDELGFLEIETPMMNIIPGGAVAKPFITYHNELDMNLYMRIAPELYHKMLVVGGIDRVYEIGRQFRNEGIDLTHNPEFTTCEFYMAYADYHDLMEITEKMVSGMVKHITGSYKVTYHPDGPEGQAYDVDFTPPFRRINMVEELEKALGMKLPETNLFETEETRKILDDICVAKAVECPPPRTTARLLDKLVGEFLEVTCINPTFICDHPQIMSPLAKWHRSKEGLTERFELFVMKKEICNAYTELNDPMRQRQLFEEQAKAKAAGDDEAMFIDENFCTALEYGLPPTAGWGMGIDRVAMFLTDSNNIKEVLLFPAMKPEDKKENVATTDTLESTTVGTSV
Sequence of MAD2L1 2-205 HORMA (domain begin residue: 2, domain end residue: 205), Q13257 (Q13257 whole entry): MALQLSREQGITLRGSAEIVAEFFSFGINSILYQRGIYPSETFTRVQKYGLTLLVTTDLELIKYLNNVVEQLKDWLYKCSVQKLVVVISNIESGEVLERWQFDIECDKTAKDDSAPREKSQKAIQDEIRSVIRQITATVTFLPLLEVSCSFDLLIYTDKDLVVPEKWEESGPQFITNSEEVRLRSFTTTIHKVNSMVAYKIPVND

## TFSMHRDEFQMLLNMM
[1]
  phage ELISA signal ratio: 23.3

## PYGLTAEGYERFLWLV
[1]
  phage ELISA signal ratio: 28

## FETLEVIPGLGEFFKQ
[2]
  phage ELISA signal ratio: 6.9

## WISFPFSDWQGDLFTF
[3]
  phage ELISA signal ratio: 10.3

## WIPADFQEWMELVAYD
[4]
  phage ELISA signal ratio: 22.4

## YHWDNLLEPTIQTYMG
[5]
  phage ELISA signal ratio: 7.69

## DNAMVIWHSTTELYQH
[5]
  phage ELISA signal ratio: 3.82

## WDWVVREMSFDEVFIF
[3]
  phage ELISA signal ratio: 20.4

## PTLLLWQQIDQVMMKK
[1]
  phage ELISA signal ratio: 20.8

## WQMWTPLGDLDQIYTF
[3]
  phage ELISA signal ratio: 16.1

## SPNVVEYPDWFMWAIE
[5]
  phage ELISA signal ratio: 7.87

## WVETSTYPEWPAVFVF
[3]
  phage ELISA signal ratio: 16.3

## YGWETIWDTFPVDMPA
[6]
  phage ELISA signal ratio: 3.69

## SWWMLQGPKQMNEIHA
[7]
  phage ELISA signal ratio: 8.75

## SDMNWWEEWDFFLARE
[4]
  phage ELISA signal ratio: 15

## DDVTWMWPPGGYFVNM
[6]
  phage ELISA signal ratio: 4.54

## PSEWENYMSVGDIFIF
[3]
  phage ELISA signal ratio: 16.9

## VFTFTMSWDAWEYILY
[1]
  phage ELISA signal ratio: 18.4

## DLQQWIIDFYIHSMET
[1]
  phage ELISA signal ratio: 20.6

## STEFFYDWGYWEQMIE
[1]
  phage ELISA signal ratio: 19.8
[8]
  phage ELISA signal ratio: 9.16

## QWLEWISPEIDFTPME
[5]
  phage ELISA signal ratio: 3.57

## IWTWEYNPHYEIIHDM
[4]
  phage ELISA signal ratio: 18.6

## LDWVSMFEDNSSQFSV
[3]
  phage ELISA signal ratio: 17.2

## YIDHMYDVVMYEEIEW
[9]
  phage ELISA signal ratio: 3.94
[10]
  phage ELISA signal ratio: 8.98

## TYYLDPFAWEYLQAEY
[1]
  phage ELISA signal ratio: 20.2

## EQWEIEWLEHFNTYWE
[11]
  phage ELISA signal ratio: 17.2

## DLVDWMSATWNENPWY
[4]
  phage ELISA signal ratio: 20.7

## YFTMDHDAWHYFQLYA
[1]
  phage ELISA signal ratio: 20.2
